The values below come from PubChem BioAssay.

Activity calls are given as the source filed them.

Experiment [1] relates to PRMT1 (protein arginine N-methyltransferase 1). Briefly: PRMT1 binders on small-molecule microarrays, primary screen, biochemical, small-molecule microarray, 635 nm fluorescence (AID 1088).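 Note: binding of Prmt1 protein to compounds spotted on small-molecule microarray slides.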 The note with it: small-molecule microarray binding, higher = more signal.
A short description of experiment [2]: yeast growth modulation, basal conditions, primary screen, YJM789 clinical isolate, OD600, 24 h (AID 1089).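 Note: growth of clinical yeast isolate S. cerevisiae YJM 789 seeded 1000 cells per well; test concentration not given here.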 As to conditions: S. cerevisiae YJM789 growth, higher = more signal, called active from +8 up or from −8 down.
Experiment [3] is described as follows: fission yeast growth modulation, primary screen, strain 972, OD600, 24 h, no modulator (AID 1090).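 Note: basal condition with compound alone and no growth modifier present; test concentration not given here.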 As to conditions: S. pombe 972 growth, higher = more signal, called active from +8 up or from −8 down.
Experiment [4] in a line: S. cerevisiae growth modulation with rapamycin, primary screen, strain BY4716, OD600, 96 h (AID 1091). Note: test concentration not given here. The note with it: higher = more signal, called active from +8 up or from −8 down.
For experiment [5], the target named is Torsin-1A-interacting protein 2 (Homo sapiens) (UniProt Q8NFQ8). Briefly: LULL1 binders on small-molecule microarray, primary screen, cell lysate, human LULL1 lysate, 635/667 nm fluorescence (AID 1092).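 Note: probe is lysate of COS7 cells overexpressing human LULL1; score merges per-feature 667 nm fluorescence with signal-to-noise.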 As to conditions: hLULL1 lysate binding, 635 nm fluorescence, higher = more signal.
A short description of experiment [6]: E. coli growth modulation, two-sided OD650, primary screen, E. coli filamentation project, strain DRC41, 24 h (AID 1093).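 Note: MC1000 strain lacking acrAB efflux and sulA so SOS filamentation is blocked; test concentration not given here.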 As to conditions: OD650, 24 h, higher = more signal, called active from +8 up or from −8 down.
A short description of experiment [7]: small-molecule microarray binders of probe aLefty2, primary screen, biochemical, biotinylated probe, 635/667 nm fluorescence (AID 1094).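 Note: score merges spot fluorescence near 667 nm with spot signal-to-noise ratio.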 As to conditions: higher = more signal.
Experiment [8] deals with Noggin (protein binding on small-molecule microarray). Briefly: Noggin binders on small-molecule microarray, primary screen, biochemical, 635/667 nm fluorescence (AID 1095).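 Note: score merges 667 nm feature fluorescence with signal to noise over triplicate slides.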 The note with it: 635 nm fluorescence, higher = more signal.
The target in experiment [9] is Neurogenic locus notch homolog protein 3 (Homo sapiens) (UniProt Q9UM47). Briefly: NOTCH3 binders on small-molecule microarray, primary screen, biochemical, 635/667 nm fluorescence (AID 1096). The note with it: NOTCH3 binding, 635 nm fluorescence, higher = more signal.
Experiment [10] is described as follows: small-molecule microarray binders of probe aEGFR, primary screen, biochemical, biotinylated probe, 635/667 nm fluorescence (AID 1097).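 Note: probe is a biotinylated anti-EGFR antibody binding compounds printed on slides; score combines fluorescence near 667 nm and signal to noise of each spot.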 As to conditions: higher = more signal.
The subject of experiment [11] is Plasmodium falciparum Sir2 (PF13_0152, Sir2A). Briefly: pfSir2 binders on small-molecule microarrays, primary screen, biochemical, small-molecule microarray, 635 nm fluorescence (AID 1098).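 Note: score merges spot fluorescence intensity with its signal-to-noise ratio.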 The note with it: small-molecule microarray binding, fluorescence 635 nm; higher = more signal.
Experiment [12] can be described thus: small-molecule microarray binders of probe aDKK1, primary screen, biochemical, biotinylated probe, 635/667 nm fluorescence (AID 1099).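 Note: score merges 667nm spot fluorescence with signal to noise across triplicate slides; reference of the scale not given here.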 As to conditions: higher = more signal.
The nature of experiment [13]: small-molecule microarray binders of probe aCHRDL2, primary screen, biochemical, biotinylated probe, 635/667 nm fluorescence (AID 1100). As to conditions: higher = more signal.
A short description of experiment [14]: splicing luciferase reporter signal modulators, primary screen, spliceosome inhibition project, cell-based, HEK293, splice +/- reporter (AID 1101).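 Note: HEK293 cells carrying a splicing-competent luciferase reporter gene; test concentration not given here.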 The note with it: luminescence, 24 h, higher = more signal, called active from +8 up or from −8 down.
For experiment [15], the target named is Fibroblast growth factor 10 (Homo sapiens) (UniProt O15520). Briefly: FGF10 binders on small-molecule microarrays, primary screen, biochemical, small-molecule microarray, 635 nm fluorescence (AID 1102). The note with it: FGF10 binding, fluorescence 635 nm, higher = more signal.
Experiment [16] relates to glycogen synthase kinase-3 (GSK3A per assay name; protocol says GSK3B). Briefly: GSK3 binders on small-molecule microarrays, primary screen, biochemical, small-molecule microarray, 635 nm fluorescence, GSK3A (AID 1103). Note: the record names both GSK3A and GSK3B. As to conditions: small-molecule microarray binding, fluorescence 635 nm; higher = more signal.
In experiment [17] the target is Epidermal growth factor receptor (Homo sapiens) (UniProt P00533). Briefly: EGFR binders on small-molecule microarrays, primary screen, biochemical, small-molecule microarray, 635 nm fluorescence (AID 1104).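 Note: score merges 667 nm emission intensity with spot signal to noise over triplicate slides.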 As to conditions: EGFR binding, higher = more signal.
For experiment [18], the target named is Follistatin-related protein 3 (Homo sapiens) (UniProt O95633). Briefly: FSTL3 binders on small-molecule microarrays, primary screen, biochemical, small-molecule microarray, 635 nm fluorescence (AID 1105).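 Note: score merges emission near 667 nm and signal to noise per printed spot across three slides.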 The note with it: FSTL3 binding, higher = more signal.
For experiment [19], the target named is Dickkopf-related protein 1 (Homo sapiens) (UniProt O94907). Briefly: DKK1 binders on small-molecule microarrays, primary screen, biochemical, small-molecule microarray, 635 nm fluorescence scan (AID 1106).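 Note: score merges emission near 667 nm with signal to noise over three replicate slides.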 The note with it: DKK1 binding, higher = more signal.
Experiment [20] relates to Inhibin beta A chain (activin A). Briefly: INHBA (activin A) binders on microarrays, primary screen, biochemical, small-molecule microarray, 635 nm fluorescence scan (AID 1107).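 Note: mouse activin A protein probed at 4.33 µg/mL on printed slides; score merges bound-protein fluorescence near 667 nm with spot signal-to-noise.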 As to conditions: small-molecule microarray binding, higher = more signal.

Epidermal growth factor receptor (Homo sapiens), sequence (P00533 whole entry, looked up): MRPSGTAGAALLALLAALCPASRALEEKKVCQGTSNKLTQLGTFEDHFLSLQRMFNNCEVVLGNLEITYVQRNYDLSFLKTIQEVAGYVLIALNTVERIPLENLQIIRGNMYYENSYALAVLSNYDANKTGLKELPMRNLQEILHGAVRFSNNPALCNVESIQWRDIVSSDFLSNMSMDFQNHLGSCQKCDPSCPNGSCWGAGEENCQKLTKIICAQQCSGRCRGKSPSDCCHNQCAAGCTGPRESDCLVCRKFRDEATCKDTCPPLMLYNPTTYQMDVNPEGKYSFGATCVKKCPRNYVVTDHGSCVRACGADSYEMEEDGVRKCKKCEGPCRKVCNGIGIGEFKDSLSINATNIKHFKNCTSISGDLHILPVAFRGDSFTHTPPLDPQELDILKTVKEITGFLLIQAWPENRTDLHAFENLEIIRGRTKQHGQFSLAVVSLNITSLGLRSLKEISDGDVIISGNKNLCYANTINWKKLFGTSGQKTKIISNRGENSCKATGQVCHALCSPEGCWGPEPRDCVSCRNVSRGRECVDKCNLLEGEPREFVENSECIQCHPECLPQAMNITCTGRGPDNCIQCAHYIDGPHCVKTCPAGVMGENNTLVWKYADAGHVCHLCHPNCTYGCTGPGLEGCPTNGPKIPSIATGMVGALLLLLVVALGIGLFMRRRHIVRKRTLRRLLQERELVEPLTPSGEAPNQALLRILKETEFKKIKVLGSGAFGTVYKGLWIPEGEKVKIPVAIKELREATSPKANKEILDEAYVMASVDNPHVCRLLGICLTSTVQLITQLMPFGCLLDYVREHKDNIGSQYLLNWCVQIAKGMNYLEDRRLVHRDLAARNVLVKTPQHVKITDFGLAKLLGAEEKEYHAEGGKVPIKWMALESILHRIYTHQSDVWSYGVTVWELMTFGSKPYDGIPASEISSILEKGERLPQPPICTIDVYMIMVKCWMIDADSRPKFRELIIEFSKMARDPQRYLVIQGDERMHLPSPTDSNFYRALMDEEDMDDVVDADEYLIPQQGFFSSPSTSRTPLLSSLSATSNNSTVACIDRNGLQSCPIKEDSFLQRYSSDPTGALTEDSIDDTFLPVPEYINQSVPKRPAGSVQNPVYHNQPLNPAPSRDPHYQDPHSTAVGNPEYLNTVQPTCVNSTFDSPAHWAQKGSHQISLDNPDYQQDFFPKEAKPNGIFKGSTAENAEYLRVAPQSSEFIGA
Follistatin-related protein 3 (Homo sapiens), sequence (O95633 whole entry, looked up): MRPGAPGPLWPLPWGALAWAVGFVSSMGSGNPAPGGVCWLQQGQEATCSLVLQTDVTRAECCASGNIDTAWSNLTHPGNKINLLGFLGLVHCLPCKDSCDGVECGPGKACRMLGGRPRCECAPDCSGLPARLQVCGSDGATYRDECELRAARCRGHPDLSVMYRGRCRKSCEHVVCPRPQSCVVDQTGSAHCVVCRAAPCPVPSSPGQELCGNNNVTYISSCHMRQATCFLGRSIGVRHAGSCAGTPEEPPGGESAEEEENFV
Neurogenic locus notch homolog protein 3 (Homo sapiens), sequence (Q9UM47 whole entry, looked up): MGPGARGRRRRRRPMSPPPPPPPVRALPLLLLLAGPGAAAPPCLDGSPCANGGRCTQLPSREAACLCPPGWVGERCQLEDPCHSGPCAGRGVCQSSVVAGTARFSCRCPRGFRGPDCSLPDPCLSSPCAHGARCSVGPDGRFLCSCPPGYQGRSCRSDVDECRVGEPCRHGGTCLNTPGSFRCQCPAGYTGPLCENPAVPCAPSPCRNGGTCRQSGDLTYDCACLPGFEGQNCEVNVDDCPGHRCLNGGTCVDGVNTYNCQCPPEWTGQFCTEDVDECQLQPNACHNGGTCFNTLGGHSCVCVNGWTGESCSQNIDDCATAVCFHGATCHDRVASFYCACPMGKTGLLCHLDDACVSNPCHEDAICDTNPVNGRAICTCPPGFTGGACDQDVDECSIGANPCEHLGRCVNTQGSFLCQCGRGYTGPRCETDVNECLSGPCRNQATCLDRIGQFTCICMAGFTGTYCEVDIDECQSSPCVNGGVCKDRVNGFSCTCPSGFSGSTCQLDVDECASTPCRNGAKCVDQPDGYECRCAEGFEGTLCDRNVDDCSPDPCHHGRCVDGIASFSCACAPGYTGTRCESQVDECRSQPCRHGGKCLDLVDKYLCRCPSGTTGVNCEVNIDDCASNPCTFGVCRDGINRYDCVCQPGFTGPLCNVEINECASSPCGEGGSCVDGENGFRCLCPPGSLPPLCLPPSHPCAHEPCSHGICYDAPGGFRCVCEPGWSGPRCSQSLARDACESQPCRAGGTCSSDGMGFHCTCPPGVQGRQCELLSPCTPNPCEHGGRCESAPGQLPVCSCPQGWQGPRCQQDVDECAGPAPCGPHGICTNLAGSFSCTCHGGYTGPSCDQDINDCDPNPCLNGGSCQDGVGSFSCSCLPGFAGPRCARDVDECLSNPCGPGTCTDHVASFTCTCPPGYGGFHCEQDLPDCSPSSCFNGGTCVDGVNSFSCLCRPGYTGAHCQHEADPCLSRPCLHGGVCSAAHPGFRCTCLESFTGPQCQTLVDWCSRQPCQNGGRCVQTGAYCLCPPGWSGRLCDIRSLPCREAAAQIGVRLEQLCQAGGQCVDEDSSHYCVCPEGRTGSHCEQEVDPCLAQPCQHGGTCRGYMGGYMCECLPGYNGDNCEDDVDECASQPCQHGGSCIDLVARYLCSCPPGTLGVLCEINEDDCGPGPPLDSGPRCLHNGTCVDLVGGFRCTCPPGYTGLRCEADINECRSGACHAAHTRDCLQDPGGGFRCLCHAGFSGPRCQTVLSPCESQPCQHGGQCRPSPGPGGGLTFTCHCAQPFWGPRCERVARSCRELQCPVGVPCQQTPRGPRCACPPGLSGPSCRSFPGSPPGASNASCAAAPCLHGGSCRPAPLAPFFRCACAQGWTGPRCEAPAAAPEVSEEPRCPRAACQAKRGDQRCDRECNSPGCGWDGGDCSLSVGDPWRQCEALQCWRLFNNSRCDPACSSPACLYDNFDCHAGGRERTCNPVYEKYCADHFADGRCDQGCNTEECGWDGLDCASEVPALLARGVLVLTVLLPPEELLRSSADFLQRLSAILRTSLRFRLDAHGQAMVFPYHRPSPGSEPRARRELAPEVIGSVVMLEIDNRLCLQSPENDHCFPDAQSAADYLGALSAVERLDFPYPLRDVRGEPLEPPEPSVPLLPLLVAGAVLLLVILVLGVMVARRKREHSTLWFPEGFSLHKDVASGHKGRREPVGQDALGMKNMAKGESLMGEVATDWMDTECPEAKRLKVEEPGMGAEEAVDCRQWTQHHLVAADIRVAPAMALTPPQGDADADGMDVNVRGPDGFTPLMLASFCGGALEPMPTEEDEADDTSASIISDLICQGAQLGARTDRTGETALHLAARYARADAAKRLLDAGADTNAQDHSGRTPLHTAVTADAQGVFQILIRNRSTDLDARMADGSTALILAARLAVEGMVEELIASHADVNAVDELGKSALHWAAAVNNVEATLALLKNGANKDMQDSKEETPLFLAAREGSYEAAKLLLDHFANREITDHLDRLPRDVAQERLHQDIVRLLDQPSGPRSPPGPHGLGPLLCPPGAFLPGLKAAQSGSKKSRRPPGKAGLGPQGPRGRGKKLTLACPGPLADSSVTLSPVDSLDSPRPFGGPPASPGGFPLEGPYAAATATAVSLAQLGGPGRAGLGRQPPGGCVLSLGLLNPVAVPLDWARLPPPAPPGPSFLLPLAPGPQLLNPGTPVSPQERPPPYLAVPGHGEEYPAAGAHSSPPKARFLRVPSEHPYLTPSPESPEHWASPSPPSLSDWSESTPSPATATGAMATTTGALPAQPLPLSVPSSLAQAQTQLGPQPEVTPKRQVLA
Fibroblast growth factor 10 (Homo sapiens), sequence (O15520 whole entry, looked up): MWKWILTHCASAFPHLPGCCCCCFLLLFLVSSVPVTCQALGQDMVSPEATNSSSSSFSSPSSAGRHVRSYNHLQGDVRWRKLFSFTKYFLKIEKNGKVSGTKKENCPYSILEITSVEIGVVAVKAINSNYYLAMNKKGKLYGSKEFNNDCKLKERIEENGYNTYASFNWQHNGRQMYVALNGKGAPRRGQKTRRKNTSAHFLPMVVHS
Torsin-1A-interacting protein 2 (Homo sapiens), sequence (Q8NFQ8 whole entry, looked up): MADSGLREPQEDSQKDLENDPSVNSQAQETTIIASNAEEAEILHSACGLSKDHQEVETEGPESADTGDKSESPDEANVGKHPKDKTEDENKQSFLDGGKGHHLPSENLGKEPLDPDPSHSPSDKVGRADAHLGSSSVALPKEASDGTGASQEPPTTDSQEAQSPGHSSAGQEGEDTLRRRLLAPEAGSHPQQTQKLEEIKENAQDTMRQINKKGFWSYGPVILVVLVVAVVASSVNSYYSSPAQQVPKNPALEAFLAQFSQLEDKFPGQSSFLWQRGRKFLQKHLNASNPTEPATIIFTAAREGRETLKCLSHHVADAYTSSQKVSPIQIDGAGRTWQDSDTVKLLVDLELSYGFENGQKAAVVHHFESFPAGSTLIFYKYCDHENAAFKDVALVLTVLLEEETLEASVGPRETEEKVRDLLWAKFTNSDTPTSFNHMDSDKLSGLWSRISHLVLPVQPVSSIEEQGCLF
Dickkopf-related protein 1 (Homo sapiens), sequence (O94907 whole entry, looked up): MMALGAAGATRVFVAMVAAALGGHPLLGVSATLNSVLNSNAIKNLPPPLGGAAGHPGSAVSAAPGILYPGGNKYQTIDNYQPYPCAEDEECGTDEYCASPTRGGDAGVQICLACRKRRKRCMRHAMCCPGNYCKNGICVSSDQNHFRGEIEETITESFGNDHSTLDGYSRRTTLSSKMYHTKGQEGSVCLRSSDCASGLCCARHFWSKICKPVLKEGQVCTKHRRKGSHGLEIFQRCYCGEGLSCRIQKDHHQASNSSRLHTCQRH

On to `O=C1O[C@H](c2ccccc2)[C@H](c2ccccc2)N2[C@H]1[C@@H](C(=O)NC[C@H](O)c1ccccc1)[C@]1(C(=O)Nc3ccc(C#CC4(O)CCCCCC4)cc31)[C@H]2c1ccccc1OCCO`, for which the composite z-score in experiment [1] is 1.54; in [5], 2.84; in [7], -0.119; in experiment [8], 1.08; in [9] it was 0.644; in [10], -0.182. The composite z-score in [11] is 1.51; in [12] it was -0.26; in experiment [13], -0.313; in experiment [15], 1.17; in experiment [16], 1.16; in experiment [17] it was -0.028. The figures for the composite z-score in experiment [18], in experiment [19] and in [20] were 0.948, 0.178 and 0.048, respectively. Besides, the z-score in [2] was 2.05 (inactive); in experiment [3], 1.27 (inactive); in [4], 5.14 (inactive); in experiment [6], 0.0483 (inactive); in [14], -1.11 (inactive).
For the compound `O=P(NCC1(CC2(c3ccccc3)CO2)CC1)(c1ccccc1)c1ccccc1` (stereo not given), the composite z-score in [1] is -0.878; in experiment [5], 3.14; in experiment [7], -0.132; in experiment [8] it was -1.44; in [9], -1.19; in experiment [10], -0.207. Besides, the composite z-score in experiment [11] was 1.57; in [12], 0.29; in [13] it was 1.02; in experiment [15] it was -0.686; in [16] it was -1.49; in [17], -1.28. For the same compound, the composite z-score is -1.37 in experiment [18], -0.915 in experiment [19] and 0.758 in experiment [20]. The z-score was -0.468 (inactive) in experiment [2]; 1.08 (inactive) in [3]; 0.236 (inactive) in [4]; 0.31 (inactive) in experiment [6]; -1.45 (inactive) in experiment [14].
Take `CN(C)CCCC[C@@H]1NC(=O)[C@H]2C[C@@H](C(=O)NCCCCCNC(=O)CS)[C@@H](c3ccc(O)cc3)N2C1=O`: the composite z-score in [1] was -0.97; in experiment [5] it was 0.134; in [7], 0.0601; in experiment [8], -0.673; in experiment [9], -0.0464; in experiment [10], -0.167. The composite z-score in [11] was 0.133; in [12], 0.0417; in experiment [13], 0.308; in experiment [15], -1.2; in experiment [16], -0.53; in experiment [17], -0.483. Further, the figures for the composite z-score in experiment [18], in experiment [19] and in [20] were -1.39, -0.653 and 0.0182, respectively. The z-score in experiment [2] is 0.428 (inactive); in [3] it was -0.578 (inactive); in [4], -0.52 (inactive); in experiment [6] it was 0.702 (inactive); in experiment [14], 1.1 (inactive).
Take `CCOC(=O)C=Cc1cccc(OC)c1O`: the composite z-score is 0.124 in experiment [1]; 0.0496 in experiment [5]; -0.249 in experiment [7]; -1.09 in [8]; -0.125 in experiment [9]; -0.209 in [10]. Also, the composite z-score in experiment [11] was -0.0095; in experiment [12], -0.349; in experiment [13], 0.165; in [15], -0.96; in experiment [16] it was -0.073; in experiment [17] it was -1.71. The composite z-score in experiment [18] is -0.631; in [19], -1.77; in [20], -0.4. Also, the z-score was -9.3 (active) in experiment [2]; -7.21 (inactive) in [3]; -0.346 (inactive) in [4]; -0.0998 (inactive) in [6]; -1.98 (inactive) in experiment [14].
As to `CC(c1ccccc1)C(O)C1C=CC2C(=O)N(c3ccccc3)C(=O)C2N1Nc1ccccc1F` (stereo not given), the composite z-score is 1.26 in experiment [1]; 2.87 in [5]; 0.0841 in experiment [7]; -0.138 in experiment [8]; 1.14 in [9]; -0.0192 in [10]. Besides, the composite z-score in experiment [11] is 0.308; in experiment [12], 0.535; in [13] it was 1.09; in experiment [15], 0.356; in [16] it was 0.214; in experiment [17] it was -0.0346. Further, the figures for the composite z-score in experiment [18], in experiment [19] and in experiment [20] were 0.683, -0.526 and 0.913, respectively. In addition, the z-score in experiment [2] was -1.11 (inactive); in [3], 1.15 (inactive); in [4] it was -1.99 (inactive); in [6], 0.198 (inactive); in experiment [14], -1.02 (inactive).
